High-throughput results as filed in PubChem.
The list is not random: actives were taken first. Their share in the collection is about 5.4%.
Six1-Eya2 blk = blocks human Six1 binding to Eya2; Q15475+O00167; AID 651725; activity change, % (no concentration beside the values); 360,000 tested, 0.56% active; AlphaScreen GST-Six1/His-Eya2 binding, biochemical; hits give low values; in the data active means activity change below about -65%; inconclusive means mostly about -30% to -63%; further: on the % scale 0 is the no-effect control and ±100 the full control effect
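Compounds are tested against tagged Six1 and Eya2 proteins bridged by glutathione donor and nickel acceptor beads; after a one-hour incubation at 37 °C without light, AlphaScreen emission is recorded.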
VP16 counter = counter-screen for ROR gamma inhibitors: Gal4-VP16 reporter. 310,000 tested, 3.5% active. Drosophila S2 Gal4-VP16 UAS-luciferase, luminescence, 20 h. AID 2546. Potency, µM (highest dose often 53.6 µM), inactives show at the highest dose activity, negative = inhibition, usual class: inhibitors;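 further: Gal4-VP16 expression switched on by copper sulfate through the metallothionein promoter; potency means the concentration at half of the fitted maximal effect; on the % scale 0 is the no-effect control and ±100 the full control effect; nearly all actives have a fitted effect of over 50% in size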
p53 reactivation = mutant p53 re-activation in reporter cells | 320,000 tested, 0.063% active | H1299 p53-A138V BP100-luciferase reporter, luminescence, 24 h | Potency, µM (doses to about 92.2 µM), for inactives: at the highest dose activity change, positive = activation, hits mostly activators | AID 504706; further: potency means the concentration at half of the fitted maximal effect; % of control where 0% means no effect; nearly all actives have a fitted effect of over 45% in size
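H1299 (p53-null), stable ts p53-A138V + BP100-Luc; 1000 cells/well, Opti-MEM/10% FBS; cpd 4 pt, 1:5; 24 h, 37 deg C, 5% CO2; detection reagent 10 min RT; luminescence.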
RORg inh = blocks mouse ROR gamma transcriptional activity. 310,000 tested, 5.4% active. Potency, µM (doses to about 53.6 µM), for the others: at the highest dose activity change, negative = inhibition, most hits filed as inhibitors. P51450. Drosophila S2 Gal4-RORgamma UAS-luciferase reporter, 20 h; further: potency means the concentration at half of the fitted maximal effect; on the % scale 0 is the no-effect control and ±100 the full control effect; nearly all actives have a fitted effect of over 60% in size
Target sequence (P51450 whole entry, looked up, the tested form may be a part): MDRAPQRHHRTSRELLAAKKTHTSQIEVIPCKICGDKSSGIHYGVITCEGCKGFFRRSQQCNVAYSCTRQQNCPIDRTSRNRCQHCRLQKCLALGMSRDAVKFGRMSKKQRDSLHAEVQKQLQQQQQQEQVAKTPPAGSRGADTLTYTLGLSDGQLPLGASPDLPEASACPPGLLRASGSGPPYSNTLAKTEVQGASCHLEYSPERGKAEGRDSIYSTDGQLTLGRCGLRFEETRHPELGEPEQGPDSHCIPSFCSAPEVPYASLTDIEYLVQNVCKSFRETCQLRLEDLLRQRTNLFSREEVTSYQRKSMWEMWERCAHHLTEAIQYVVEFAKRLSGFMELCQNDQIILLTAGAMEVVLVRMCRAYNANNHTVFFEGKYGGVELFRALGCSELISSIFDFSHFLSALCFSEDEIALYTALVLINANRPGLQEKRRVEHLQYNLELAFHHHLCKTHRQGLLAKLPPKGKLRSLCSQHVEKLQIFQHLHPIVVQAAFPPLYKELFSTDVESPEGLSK
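Luminescence from a UAS-regulated Photinus luciferase reporter in stably transfected Drosophila Schneider cells is measured; decreased signal marks ROR gamma inhibition. Fusion expression is induced by 700 uM copper sulfate for 20 hr.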
CtBP-E1A inh = CtBP/E1A binding inhibition; AlphaScreen GST-E1A/His-CtBP binding, 1536-well; hits give low values; activity change, % (concentration not given with the values); 340,000 tested, 0.49% active; in the data active means activity change below about -65%; inconclusive means mostly about -30% to -63%; further: on the % scale 0 is the no-effect control and ±100 the full control effect
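Homogeneous bead-based format: GST-tagged E1A captured on glutathione donor beads, His-tagged CtBP on nickel acceptor beads; compounds precede bead addition by 2 h at 37 °C.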
The depositor's hits bear a star; ? = inconclusive; / = no result given; [ ] = dose if it differs, or a comment. Unless noted, the call rests on the fitted dose curve; in most records, active means well fitted curve in the direction sought with a large enough effect; inconclusive means small, poorly fitted or top-dose-only effect, or another doubt; inactive means no such curve, though single readings can be large; an effect the other way counts as inactive or inconclusive.

SMILES	Six1-Eya2 blk	VP16 counter	p53 reactivation	RORg inh	CtBP-E1A inh
Cc1cc(Sc2nc(N(C)C)nc(N(C)C)n2)nc(Cl)n1	23	-8%	0%	-16%	1
Cc1ccc(NC(=O)c2noc3c2CCc2ccccc2-3)cc1	7	2%	15%	32%	13
CCOc1ccccc1NC(=O)Nc1cccc(S(N)(=O)=O)c1	-12	14%	-6%	0%	-1
CCCCn1nnnc1C(c1cc2ccccc2o1)N1CCN(CCN(C)C)CC1 (configuration not stated)	7	/	/	/	2
O=c1ccc2c([nH]1)CCCCCCCCCC2	4	5%	/	-5%	-4
O=S(=O)(NCC[C@@H]1CC[C@H](NS(=O)(=O)c2cccc(F)c2)[C@@H](CO)O1)c1cccc(F)c1	10	/	/	/	-1
Cc1cc(NC(=O)c2ccccc2)n(-c2nc3ccccc3[nH]2)n1	4	2.8µM*	-1%	1µM*	-1
O=C(NNC(=S)NC(=O)c1cccs1)c1ccc(O)cc1	-5	11µM*	-3%	7.9µM*	-17
COC(=O)c1sccc1NC(=S)Nc1ccc(F)cc1	-12	?	-5%	13µM*	-7
Cc1cccc(N2CCN(C(=O)C3CCN(c4ncnc5c4nc4n5CCCCC4)CC3)CC2)c1C	-16	8.9µM*	-1%	?	/
CC1=C(C(=O)OCc2ccccc2)C(c2ccc3c(c2)OCO3)NC(=O)N1CCCC(=O)O (configuration not stated)	3	/	/	/	2
CC1CCN(C2=C(NS(=O)(=O)c3ccc(Cl)cc3)C(=O)c3ccccc3C2=O)CC1	-30	?	15%	11µM*	?
C(=C/c1nccc2c1[nH]c1ccccc12)/c1ccc2c(c1)OCO2	30	-24%	-1%	0.89µM*	31
CCCC(C)NC(=S)Nc1cc(C)cc(C)c1 (configuration not stated)	-2	6.3µM*	-1%	1.4µM*	2
COc1ccc(Oc2nc(-c3ccccn3)ncc2OC)cc1	?	-20%	-3%	7.1µM*	-16
CCc1cc(-c2n[nH]c(=S)n2-c2cccc(C)c2)cs1	-1	0.56µM*	8%	0.32µM*	-7
COc1cccc(C2=NOC(C(=O)Nc3cc(C)on3)C2)c1 (configuration not stated)	-1	6%	-2%	22%	8
COc1ccc(CC/C(C)=N\NC(N)=O)cc1	1	8%	7%	28%	7
Cc1nn(-c2ccccc2)c(N2CCCC2)c1/C=N/NC(=O)c1cc2ccccc2cc1O	-11	3.5µM*	7%	3.5µM*	4
CCN(Cc1ccncc1)C(=O)c1cc(COc2ccc(OC)cc2Cl)on1	-8	-17%	3%	16%	-13
COc1ccc(C(=O)NC(=S)Nc2ccc(Cc3ccncc3)cc2)cc1	-8	?	7%	?	/
O=C1C=CC(O)(c2cc(=O)c3c(O)cc(O)cc3o2)C=C1	-18	2.8µM*	-24%	3.2µM*	-8
COc1cc(CCCN2C(=S)NC[C@@H]2CC2CCCCC2)cc(OC)c1OC	14	?	-4%	4µM*	0
CCCCNC(=S)NNC(=O)c1cc(-c2ccncc2)nc2ccccc12	-1	-19%	-7%	11µM*	-6
CCc1ccc(NC(=S)NC(=O)c2c(-c3ccccc3Cl)noc2C)cc1	2	?	4%	2.5µM*	0
SMILES	Six1-Eya2 blk	VP16 counter	p53 reactivation	RORg inh	CtBP-E1A inh
COc1ccccc1C1CC(c2cccc(NS(C)(=O)=O)c2)=NN1S(=O)(=O)c1ccccc1 (configuration not stated)	-6	/	/	/	2
COc1cc(C)nn1-c1ccc(Cl)cc1	1	10%	1%	3%	9
O=C(O)CCCN1C(=O)/C(=C\C(Cl)=C\c2ccccc2)SC1=S	-15	1.6µM*	-13%	1.3µM*	-6
Cc1nc(NC(=O)c2cc3ccccc3o2)sc1C	1	?	53%	10µM*	-4
Cc1ccc(N2C(=O)CC(Sc3cccs3)C2=O)cc1 (configuration not stated)	-2	7.9µM*	2%	11µM*	/
CCCCn1c(-c2nn(C)c(C)c2Cl)n[nH]c1=S	0	?	1%	3.2µM*	1
COCC(=O)OCC(=O)c1cc(C)n(-c2ccc(Br)cc2)c1C	9	-1%	-3%	6%	4
COc1cccc(/C=N/Nc2nn3cnnc3c3ccccc23)c1	-71*	0%	-5%	-2%	-79*
O=C(Cc1ccccc1)NNC(=S)NC(=O)c1cccs1	-4	2%	10%	?	1
C[C@@H]1CN([C@H](C)CO)C(=O)CCCn2nncc2CO[C@@H]1CN(C)C(=O)Nc1ccc2c(c1)OCO2	18	/	/	/	7
Cc1cccc(CNc2ncncc2-c2ccc(C(=O)N(C)C)cc2)c1	/	-2%	/	-15%	/
O=C(CCl)N(c1ccc(Cl)cc1)c1c[nH]c2ccccc12	-2	10µM*	-24%	4.5µM*	9
O=C(CCC(=O)N1CCOc2ccccc21)NCCc1ccccc1	5	?	16%	-4%	7
CCCC1Cc2c(sc(NC(=S)NC(=O)c3ccccc3)c2C#N)CO1 (configuration not stated)	/	?	15%	4.5µM*	/
COc1ccc(N/N=C(\C#N)C(=N)N2CCCCC2)cc1	-5	-16%	11%	-11%	/
COc1cccc([C@@H]2Oc3ccc(Br)cc3C(=O)[C@H]2OC(=O)Nc2cc(OC)c(OC)c(OC)c2)c1	/	-22%	/	?	/
COc1ccc(N(C(=O)c2ccco2)C(C(=O)NC2CCCCC2)c2cccs2)cc1OC (configuration not stated)	-2	-3%	-3%	?	6
COc1ccc(OCCNC(=S)Nc2cccc3ccccc23)cc1	-24	6.3µM*	-11%	2.8µM*	-20
CNC(=O)COc1ccc(Cl)c2cccnc12	4	-7%	-1%	-40%	/
Cc1ccc(S(=O)(=O)NCc2ccncc2)cc1	-1	7.9µM*	0%	-15%	9
O=C(OC(C(=O)NCc1ccccc1)c1ccccc1F)c1ccco1 (configuration not stated)	1	-16%	5%	-9%	8
CC1CCN(C(c2ccccc2)c2nnnn2C(C)(C)C)CC1 (configuration not stated)	6	3.2µM*	0%	?	-12
CCOc1cccc(-c2cc(C(=O)N/N=C/c3ccc(OC)c(CN4CCOCC4)c3)c3ccccc3n2)c1	-3	?	6%	16µM*	-1
CCOC(=O)c1c(-c2cccc([N+](=O)[O-])c2)csc1NC(=O)C1CC1	?	?	-10%	?	-10
COc1ccc(-n2c(=O)c3c4c(sc3n3c(=S)[nH]nc23)CCCC4)cc1	4	13µM*	0%	7.9µM*	7
Cn1c(NC(=O)c2ccccc2NC(=O)C(C)(C)C)nc2ccccc21	-6	11µM*	-3%	10µM*	13
